# According to PubChem BioAssay (NCI):
# This is part of a sample that, as a whole, favours compounds with a hit. Of some 83,000 tested, about 20% had one in any assay.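 Single-concentration screen, 48 h exposure, 96-well plates. Endpoint: percent growth. Below 10 = active.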 Values without a mark were called inactive. Activity calls are given as the source filed them.
# Tested on: MDA-MB-231 breast
# Experiment: NCI-60 one-dose screen, 48 h (100 = growth as untreated, 0 = no growth, -100 = all killed)
# Conditions: 10 µM unless noted
row,Structure (SMILES),growth
1,COc1cc(C(=O)n2nc(N3CCN(C)CC3)c3cc(N)ccc32)cc(OC)c1OC,50.3%
2,O=C1N[C@@H]2NC(=[N+]3CCOCC3)N[C@@H]2N1,103%
3,N#Cc1c(N)nnn1Cc1cc(=O)oc2c1ccc1ccccc12,86.7%
4,COc1cc(OC)cc(C2=C3CC[C@@H]4[C@H](CC[C@]5(C)C(=O)CC[C@@H]45)C3=CC3C(O)c4cccnc4N4C(=O)COC234)c1 (stereo not given in full),97.8%
5,C=C(C)[C@@H]1CC[C@]2(C(=O)N3CCN(C)CC3)CC[C@]3(C)[C@H](CC[C@@H]4[C@@]5(C)CC(=C/c6ccncc6)/C(=N/O)C(C)(C)[C@@H]5CC[C@]43C)[C@@H]12,65.7%
6,CN1CCN(Cc2ccc3c(NNC(=O)c4ccccc4)nc4cc(F)ccc4n23)CC1,43.2%
7,CCOC(=O)c1c2c(n3ccc(C)cc13)C(=O)c1ccccc1C2=O,90.2%
8,CCCC(=O)NC(c1ccc2c(c1)OCO2)c1ccc2cccnc2c1O (stereo not given),31.2%
9,Cc1nc2sc(C(=O)Nc3ccccc3)c(N)c2cc1C(=O)c1ccccc1,58%
10,COC(=O)c1ccc2c(c1)C(=O)c1c-2n(CCCN)c(=O)c2cc([N+](=O)[O-])ccc12,-100% (active)
11,CO[C@]12C=C/C(=C(/C(=O)OCc3cccnc3)C(=O)CCCCCCCC[C@@]3(OC)C=C/C(=C(/C(=O)OCc4cccnc4)C(=O)CCCCCCCC1)O3)O2,13.9%
12,Brc1c2c(c(Br)c3ccccc13)CCCC2,91%
13,Cc1cc2c([nH]1)CSc1cc(S(=O)(=O)c3ccccc3)c(=O)[nH]c1-2,23.3% [100 µM]
14,CC1=C(Nc2ccc(N3CCN(C)CC3)cc2)C(=O)c2cncnc2C1=O,-10.1% (active)
15,CCCCCCC1(C)NCCO1 (stereo not given),104%
16,C#CCOc1cccc(Nc2ncnc3ccc(NC(=O)CCl)cc23)c1,-37.8% (active)
17,COc1ccc(C(=O)C2C(c3ccc(OC)cc3)CN(C)C23C(=O)Nc2ccccc23)cc1 (stereo not given),93.9%
18,CCN(CC)CCNC(=O)c1cn2ncnc(Oc3ccc(NC(=O)Nc4ccc(Cl)c(C(F)(F)F)c4)c(F)c3)c2c1C,-82.5% (active)
19,CC(=O)OCc1nc(C#N)c(N(C)C)o1,94.9%
20,CN[C@]12CC3(C=CC(=O)C=C3)O[C@@]1(Cc1ccc(OC)cc1)N(C)C(=O)N2,76.9%

row,Structure (SMILES),growth
1,C=C(CNCCc1ccc(O)cc1)[C@@H]1CC[C@]2(CO)CC[C@]3(C)[C@H](CC[C@@H]4[C@@]5(C)CCC(NCCO)C(C)(C)[C@@H]5CC[C@]43C)[C@@H]12 (stereo not given in full),-77.6% (active)
2,O=C1/C(=C\c2cn(-c3ccccc3)nc2-c2ccc(-c3cccs3)cc2)CCc2ccccc21,67.5%
3,Cc1ccc(-c2nn(-c3ccccc3)cc2C=C2C(=O)ON=C2C(C)C)cc1,97.3%
4,CC/C(=C(/c1ccc(Cl)cc1)c1ccc(OCCN2CCCC2)cc1)c1ccc(OC)cc1,80.2%
5,Cc1c(-c2nc3ccc(F)cc3c(=O)[nH]2)c2ccccc2n1C,57.8%
6,COC1=CC(c2ccc[nH]2)=N/C1=C\c1[nH]c(C)c(C(=O)OCc2ccccc2)c1C,-65.1% (active)
7,COc1ccc(C/C(C)=C(/c2ccc(OCCN3CCCCC3)cc2)c2ccc(OC(=O)NCc3ccccc3)cc2)cc1,-86.9% (active)
8,CC(C)N1CN2C(=S)NC3C2N(C1)C(=S)N3C (stereo not given),110%
9,CCCCN[C@H]1CC[C@@]2(C)[C@@H](CC[C@@]3(C)[C@H]2[C@H](O)C[C@H]2/C(=C(\CCC=C(C)C)C(=O)OC)[C@@H](OC(C)=O)C[C@@]23C)[C@@H]1C,114%
10,O=[N+]([O-])c1ccc(-c2nc(N3CCOCC3)c3c4c(sc3n2)CCCC4)cc1,81%
11,COc1cc(N2C(=O)[C@H](O)C2c2ccc(SC)cc2)cc(OC)c1OC (stereo not given in full),30.3%
12,C#Cc1ccc(NC(=O)c2ccc(/C=C/C(=O)c3nccn3C)cc2)cc1,-55.7% (active)
13,Cc1nnc(NC(=O)c2nc(S(=O)(=O)Cc3ccc(F)cc3)ncc2Cl)s1,66%
14,Cc1ccccc1/C=C1\CN(C(=O)OC(C)(C)C)C/C(=C\c2ccccc2C)C1=O,42.7%
15,C[C@]12C=CC(=O)C=C1CCC1C2[C@@H](O)C[C@@]2(C)C1CC[C@]2(O)C(=O)COC(=O)CCC(=O)O (stereo not given in full),94.7%
16,O=C(Cn1c2c(c3ccccc31)CCCC2)Nc1ccc(-c2nc3ccccc3s2)cc1,96%
17,Cc1cc(Cl)ccc1Nc1nc(C(F)(F)F)ccc1C(=O)N/N=C/c1ccc([N+](=O)[O-])cc1,-51.5% (active)
18,O=C(Nn1c2c(sc1=NCc1ccccc1)C(=O)c1ccccc1C2=O)c1cc2ccc1CCc1ccc(cc1)CC2,40.4%
19,CC(C)c1ccc(COCc2cc(CN3CCCC3)c(O)c3ncccc23)cc1,8.36% (active)
20,Cn1cccc1C(=O)C1C(c2cccc([N+](=O)[O-])c2)C2C3CCCCC3CN2C12C(=O)Nc1ccc(Cl)cc12 (stereo not given),55.6%
